Compound activity as filed in PubChem.
NIH3T3 tox – NIH 3T3 cell cytotoxicity | NIH 3T3 viability, CellTiter-Glo ATP luminescence, 48-72 h | Potency, µM (titrated, usually from 96.7 µM), for the others: at the top dose activity change, negative = cytotoxicity, most hits filed as inhibitors | 94,000 compounds, 4.3% hits | AID 1345082; further: nearly all actives have a fitted effect of over 55% in size
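NIH 3T3 cells at 400 cells/well received 23 nL of compound by pintool and were incubated 48 or 72 h at 37 °C. Viability was read as ATP-coupled CellTiter-Glo luminescence.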
FLuc inh – Photinus pyralis luciferase inhibition | Potency, µM (top dose mostly 115 µM), usual class: inhibitors | purified P. pyralis luciferase, luminescence, biochemical | P08659 | 76,000 compounds, 2.5% hits | AID 1347043; further: nearly all actives have a fitted effect of over 65% in size
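Inhibitors were tested against purified firefly luciferase in a biochemical, low-substrate format (both substrates at 10uM) and luminescence measured with a CCD imager.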
SNCA expr inh – inhibitors of alpha-synuclein (SNCA) gene expression. HEK-293 SNCA-luciferase knock-in, luminescence, 24 h. Potency, µM (top dose mostly 57.2 µM), without a hit: at the top dose activity change, negative = inhibition, actives largely listed as inhibitors. 140,000 compounds, 0.17% hits;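 further: plate controls were DMSO cells for no effect and cell-free wells for full effect; nearly all actives have a fitted effect of over 45% in size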
HEK293 tox – kills HEK 293 cells | HEK 293 viability, ATP luminescence (CellTiter-Glo), 48-72 h | AID 1345083 | Potency, µM (series often up to 115 µM), for inactives: at the highest dose activity change, negative = cytotoxicity, hits mostly inhibitors | 94,000 compounds, 6.6% hits; further: nearly all actives have a fitted effect of over 60% in size
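HEK 293 cells seeded at 250 cells/well were exposed to compound for 48 or 72 hr at 37 degree Celsius. Viability taken as ATP content by CellTiter-Glo luminescence.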
HEK293 viab – cell viability loss counter-screen. HEK-293-SNCA-luc viability, GF-AFC fluorescence, 24 h. Potency, µM (titrated, usually from 57.1 µM), inactives show at the highest dose activity change, negative = cytotoxicity, usual class: cytotoxic. 150,000 compounds, 0.12% hits. AID 1671193;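 further: 0% = DMSO-treated cells and -100% = medium-only wells without cells; nearly all actives have a fitted effect of over 30% in size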
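Cytotoxicity counterscreen: after 24 h compound treatment of genome-edited SNCA-luciferase HEK-293 cells, live-cell protease substrate GF-AFC read by fluorescence after 30 min; activity scaled between DMSO (0%) and medium-only (-100%), curves Hill-fitted.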
hNpr1 antagonist – human Npr1 receptor antagonism; P16066; HEK293 hNpr1 GloSensor cGMP, ANP-stimulated luminescence; Potency, µM (doses to about 46.3 µM), inactives show top-dose activity change, negative = inhibition, hits mostly inhibitors; 76,000 compounds, 1.6% hits; calls by dose curve; further: nearly all actives have a fitted effect of over 60% in size
Target sequence (P16066 whole entry, looked up): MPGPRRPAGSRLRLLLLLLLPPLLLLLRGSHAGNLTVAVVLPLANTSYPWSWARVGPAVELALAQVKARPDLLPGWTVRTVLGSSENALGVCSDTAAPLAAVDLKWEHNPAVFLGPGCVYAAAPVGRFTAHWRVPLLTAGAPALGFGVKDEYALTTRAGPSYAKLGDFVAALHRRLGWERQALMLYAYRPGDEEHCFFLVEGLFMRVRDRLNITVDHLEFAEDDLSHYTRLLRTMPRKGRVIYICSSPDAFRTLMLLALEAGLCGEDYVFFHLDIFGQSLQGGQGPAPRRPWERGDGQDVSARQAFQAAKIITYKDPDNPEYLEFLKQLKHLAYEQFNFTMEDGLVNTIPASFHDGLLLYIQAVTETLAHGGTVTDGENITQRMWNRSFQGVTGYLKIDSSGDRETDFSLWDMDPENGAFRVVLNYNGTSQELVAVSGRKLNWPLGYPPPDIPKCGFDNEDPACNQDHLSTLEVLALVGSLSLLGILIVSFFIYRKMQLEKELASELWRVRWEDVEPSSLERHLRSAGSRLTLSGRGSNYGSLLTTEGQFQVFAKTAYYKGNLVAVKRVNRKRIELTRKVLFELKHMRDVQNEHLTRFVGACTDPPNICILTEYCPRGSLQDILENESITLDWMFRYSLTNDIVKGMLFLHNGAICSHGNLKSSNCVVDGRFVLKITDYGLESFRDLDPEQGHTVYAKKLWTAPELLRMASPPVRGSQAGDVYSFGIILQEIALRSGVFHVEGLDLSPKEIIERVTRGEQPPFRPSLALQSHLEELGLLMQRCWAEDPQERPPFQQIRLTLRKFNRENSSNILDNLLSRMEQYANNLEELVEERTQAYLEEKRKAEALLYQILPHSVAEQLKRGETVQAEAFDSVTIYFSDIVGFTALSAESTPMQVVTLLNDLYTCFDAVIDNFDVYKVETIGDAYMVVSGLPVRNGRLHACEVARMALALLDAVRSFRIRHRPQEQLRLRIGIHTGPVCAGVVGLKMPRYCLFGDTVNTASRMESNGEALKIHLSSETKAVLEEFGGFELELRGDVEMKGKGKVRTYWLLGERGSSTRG
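HEK293 cells stably expressing human Npr1 and cGMP GloSensor pGS-40F, loaded 2 h with 2% GloSensor reagent, given compound 30 min at room temperature. Luminescence read before and 20 min after 0.1 nM hNppA.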
The depositor's hits bear a star; i = inactive; u = inconclusive; x = not tested or not shown; ! = repeats disagree; [ ] = remark or other dose. Rows were chosen to be rich in hits. Some 7.2% of all compounds tested hit in one or more screens of this group. Unless noted, the call rests on the fitted dose curve; in most records, active means well fitted curve in the direction sought with a large enough effect; inconclusive means small, poorly fitted or top-dose-only effect, or another doubt; inactive means no such curve, though single readings can be large; an effect the other way counts as inactive or inconclusive. Unless noted, on the % scale 0 is the no-effect control and ±100 the full control effect; potency means the concentration at half of the fitted maximal effect.

SMILES | NIH3T3 tox | FLuc inh | SNCA expr inh | HEK293 tox | HEK293 viab | hNpr1 antagonist
Cc1c(C(C)NC(=O)C(=O)c2ccco2)cnn1-c1cccc2ccccc12 (stereo unspecified) | u | i | -12% | 45µM* | 2% | -8%
COCCNC(=O)CN1C(=O)C(Oc2ccc(F)cc2)C12CCCCC2 (stereo unspecified) | -9% | x | -4% | 4% | 4% | x
O=C(Nc1cccc(Cl)c1)C1CCCN(Cc2cccc(-c3ccc(F)cc3F)c2)C1 (stereo unspecified) | u | x | u | u | 2% | x
CC1=C[C@@H](CNC(=O)CCCC(=O)O)[C@H](C(C)C)C[C@H]1Cc1nc2ccc(C)cc2[nH]1 | -2%[174 µM] | i | 13%[87.6 µM] | -20%[172 µM] | -22%[87.6 µM] | -20%[70.6 µM]
OCc1cccc(-c2ccc3ncc(Nc4ccccc4Cl)n3n2)c1 | u | 22µM* | 30%[87.6 µM] | 89µM* | -3%[87.6 µM] | -20%[70.6 µM]
C[S+](=O)([O-])c1ccc(-c2cc(-c3cccnc3)c3cncn3c2)cc1 | u | i | 41%[87.6 µM] | u | 3%[87.6 µM] | -15%[70.6 µM]
COc1ccc(OCC(O)CN2CCC(=O)N(CC3CC3)Cc3cc(OC)ccc32)cc1 (stereo unspecified) | u | x | x | -14% | x | x
COc1cc(F)ccc1-c1cnc2n[nH]c(-c3sccc3C)c2n1 | u | i | 106%[87.6 µM] | 45µM* | -20%[87.6 µM] | -10%[70.6 µM]
O=C(NCCc1ccc(Cl)cc1)c1ccc2nnc(-c3cccc(C(F)(F)F)c3)n2c1 | 22µM* | x | u | u | u | x
Cc1ccccc1N1CCN(C(=O)c2cc3cn(C4CC4)cc3s2)CC1 | u | i | 0% | 79µM* | -24% | -18%
O=C(c1ccn(C(F)F)n1)N1CCc2nc(-c3ccc(Cl)cc3)[nH]c2C1 | u | u | 27% | 89µM* | -11% | 0%
Cc1ccc(-c2nc(C)c(C(=O)Nc3ccc4c(c3)C(=O)N3CCC[C@H]3C(=O)N4)s2)cc1 | -11% | 28µM* | 19% | u | 2% | -7%
COC1CCN(c2ccc3nnc(-c4ccccn4)n3n2)CC1 | 50µM* | i | -1%[87.6 µM] | -10%[172 µM] | 1%[87.6 µM] | 6%[70.6 µM]
Cc1noc(-c2cccs2)c1C(=O)NC(C)c1cccc2ccccc12 (stereo unspecified) | u | i | -24% | u | 6% | 0%
CNc1ncc(C(=O)N2CCCC(CCc3ccc(F)cc3)C2)cn1 (stereo unspecified) | u | i | -11% | u | -1% | 4%
CCOCc1nc(C2CCCN(C(=O)c3ccccc3C)C2)no1 (stereo unspecified) | -8% | i | 15% | 1% | 3%[12.5 µM] | -4%
O=C(c1cc(C2CC2)nc2c1c(C1CCCN1)nn2-c1ccccc1)N1CCC(F)CC1 (stereo unspecified) | 32µM* | x | 176% | u | -15% | x
COCCN1CCC(N2CCN(C(=O)C3CCCCC3)CC2)C1=O (stereo unspecified) | -1% | i | 1% | -2% | 3% | 10%
CC(C)CCN1CC[C@H](c2nc3ccccc3[nH]2)C1 | -29%[230 µM] | 35µM* | 95%[87.6 µM] | u | -19%[87.6 µM] | -4%[70.6 µM]
O=C(CN1C(=O)C(c2ccccc2)=NC12CCCCC2)NC1CCCC1 | u | i | -32% | 28µM* | 0%[12.5 µM] | -1%
CCS(=O)(=O)N1C[C@@H](Oc2ccccc2)C[C@H]1C(=O)NC | 0% | i | -26% | 2% | 4% | 1%
Cc1cccc(C(=O)NC2CCCN(Cc3ccc(-c4cc(C)cc(C)c4)cc3)C2)c1 (stereo unspecified) | u | x | -24% | 40µM* | 3%[12.5 µM] | x
O=C(CCC1CCCN(S(=O)(=O)c2ccccc2F)C1)NC1CCCCC1 (stereo unspecified) | -25% | i | -9% | 32µM* | -8% | u
CC(C)(Oc1nn(Cc2cccc(Cl)c2)c2ccccc12)C(=O)NCC[S+](C)(=O)[O-] | u | i | -21% | u | -15% | u
Cc1noc(-c2cccc(OC3CN(C(=O)Nc4cccc(F)c4)C3)c2)n1 | u | i | 0% | u | 9% | -16%
SMILES | NIH3T3 tox | FLuc inh | SNCA expr inh | HEK293 tox | HEK293 viab | hNpr1 antagonist
O=C(Nc1cc(-c2ccncc2)nn1-c1ccccc1)c1ccc(Cl)cc1 | u | x | 32% | 79µM* | -19% | x
COc1ccc([C@H]2C[C@@H](O)[C@@H](O)[C@@H]2NCc2cccc(C#N)c2)cc1 | 89µM* | i | -26%[87.6 µM] | -24%[172 µM] | -26%[87.6 µM] | -3%[70.6 µM]
CC(C)C[C@@H]1N[C@H](C(=O)NCCCN2CCCC2=O)Cc2c[nH]c3cccc1c23 | -17%[174 µM] | i | -9%[87.6 µM] | u | 2%[87.6 µM] | 5%[70.6 µM]
COc1ccccc1-c1nc(C(=O)N(C)C)n2ccccc12 | 1%[138 µM] | x | 110%[87.6 µM] | 2%[172 µM] | -3%[87.6 µM] | x
COC(=O)[C@@H]1Cc2c([nH]c3ccccc23)[C@H]2C[C@@H](NCc3cccnc3)C[C@@H](c3ccc(OC(F)(F)F)cc3)N21 | 32µM* | i | 0% | 28µM* | 2% | 6%
COc1ccc(C2(C(=O)N3CCCN(c4cc(-c5ccc(C)c(C)c5)[nH]n4)CC3)CC2)cc1 | 32µM* | i | u | 25µM* | -18% | u
O=C(NCCCc1ccccn1)c1ccc2nc(-c3ccc(F)cc3)cn2c1 | u | u | 103% | 45µM* | -9% | -13%
COc1ccc(-c2ccnc(-c3nnc(C)n3CCN(C)C)c2)cc1OC | 25µM* | i | -9%[87.6 µM] | -17%[172 µM] | -1%[87.6 µM] | 6%[70.6 µM]
Cc1ccc(OCc2nc(C3CN(C(=O)c4cc(C)nn4C)C3)no2)cc1 | -24% | 40µM* | 93% | 45µM* | -3% | u
O=C(NCCc1ccccc1)C1CCN(c2cc(C(F)(F)F)ncn2)CC1 | -15% | i | -5% | -21% | 2% | -17%
COc1ccc(-c2noc(C(=O)N3CCCC3)c2[C@H](C)O)cc1 | u | i | 8%[87.6 µM] | -27%[172 µM] | -14%[87.6 µM] | -5%[70.6 µM]
O=C(Nc1cccnc1)[C@@H]1C[C@@H](c2ccc(F)cc2)N(CCOc2ccccc2)C1 | 89µM* | i | -28%[87.6 µM] | u | u | u
Cc1ccccc1NC(=O)c1ccc2c(c1)OCCN(CCC(F)(F)F)C2 | u | i | -16%[87.6 µM] | u | -2%[87.6 µM] | -1%[70.6 µM]
Cc1cccc(OCC(=O)N2CCCC(n3cc(-c4nc(C5CC5)no4)nn3)C2)c1 (stereo unspecified) | 0% | i | 11% | -26% | 3% | 2%
